# Compounds with a hit are over-represented: about 19% of the library has one in this group of screens.
# DT40 TDP1 CPT: growth inhibition of DT40 Tdp1-/-;hTDP1 cells with camptothecin (screen for TDP1 inhibitors); 12% of 420,000 active; chicken DT40 Tdp1-/-;hTDP1 cells + 20 nM CPT, ATP luminescence, 48 h; Potency, µM (series often up to 46.2 µM), without a hit: at the top dose activity change, negative = growth inhibition, usual class: inhibitors; also: potency is read from the fitted curve at half-maximal effect; nearly all actives have a fitted effect of over 55% in size
#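 Chicken DT40 Tdp1-/- cells stably complemented with human TDP1 were seeded at 400 cells/well in medium containing 20 nM camptothecin, exposed to pin-transferred compounds, and grown at 37 °C for at least 48 hr. Viability was read as ATP luminescence.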
# HT1080NT lethal: kills 2HG-producing HT-1080-NT fibrosarcoma cells; 1.6% of 360,000 active; Potency, µM (doses to about 46.1 µM), for inactives: at the highest dose activity, negative = less viability, usual class: cytotoxic; AID 686970; HT-1080-NT fibrosarcoma viability, CellTiter-Glo ATP luminescence, 48 h;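 also: NT is the 2HG producing partner of a matched IDH1 knockdown line; potency is read from the fitted curve at half-maximal effect; 0% = DMSO-treated cells and -100% = media-only wells without cells; nearly all actives have a fitted effect of over 55% in size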
#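 Viability by CellTiter-Glo luminescence after 48 h compound exposure at 37C of HT-1080-NT cells (750/well, RPMI, 5% FBS). % activity scaled between DMSO wells and medium-only wells, then curve-fitted and categorized by curve class.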
# IL-1B inflam inh: inhibitors of inflammasome signaling (IL-1 beta secretion). THP-1 LPS/ATP IL-1B secretion, AlphaLISA, 16 h; stronger effect = lower value. activity change, % at 57.5 µM. 4.7% of 360,000 active. AID 743279; in the data active = activity change below about -50%; inconclusive = mostly about -30% to -49%
#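 Secreted IL-1B measured by AlphaLISA bead assay after 16 h compound exposure of THP-1 cells; compounds (final up to 57.5 uM) added 1 h before LPS (250 ng/mL) and ATP (1.25 mM) stimulation; lower signal means less secretion.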
# HT1080 IDH1KD tx: kills HT-1080 cells with IDH1 knockdown; HT-1080 IDH1 knockdown viability, ATP luminescence, 48 h; Potency, µM (top dose mostly 46.1 µM), for the others: at the top dose activity, negative = toxicity, hits mostly cytotoxic; 2% of 360,000 active;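 also: potency is read from the fitted curve at half-maximal effect; 0% = DMSO wells and -100% = cell-free medium wells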
#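 Using the IDH1-knockdown HT-1080 line run in the same batch and compound series as the NT line, viability after 48 h at 37 °C was determined by CellTiter-Glo luminescence and expressed as % activity.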
# DT40 TDP1 no CPT: qHTS for Inhibitors of human tyrosyl-DNA phosphodiesterase 1 (TDP1): qHTS in cells in absence of CPT; DT40 Tdp1-/- hTDP1 cells, no CPT, ATP luminescence, 48 h; Potency, µM (titrated, usually from 46.2 µM), without a hit: at the highest dose activity change, negative = growth inhibition, hits mostly inhibitors; 15% of 420,000 active; AID 686978, 2013; also: potency is read from the fitted curve at half-maximal effect; nearly all actives have a fitted effect of over 55% in size
#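 Seeded 400 DT40-hTDP1 cells/well (vehicle DMSO, no 20 nM CPT); pinned compounds; ≥48 hr at 37 °C; CellTiter-Glo luminescence as viability measure.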
# The depositor's hits bear a star; ? = inconclusive; / = no result given; [ ] = remark or other dose. Unless noted, calls follow the shape of the dose curve; as a rule, active = well fitted curve in the direction sought with a large enough effect; inconclusive = small, poorly fitted or top-dose-only effect, or another doubt; inactive = no such curve, though single readings can be large; an effect the other way counts as inactive or inconclusive. Unless noted, % is scaled to controls: 0 for no effect and ±100 for the full control effect.
SMILES,DT40 TDP1 CPT,HT1080NT lethal,IL-1B inflam inh,HT1080 IDH1KD tx,DT40 TDP1 no CPT
Cc1cccc(C)c1NC(=O)CSc1nc(C)c(CC(=O)c2ccc(Br)cc2)c(C)c1C#N,21µM*,34%,24,14%,?
Cc1cc(C)cc(NC(=O)CSc2nc3sc4c(c3c(=O)[nH]2)CCCC4)c1,-21%,/,/,/,-29%
O=[N+]([O-])c1ccc(Sc2nnnn2-c2ccccc2)nc1,3.3µM*,16µM*,-97*,21µM*,3.7µM*
COC(=O)CSc1nnc(CNC(=O)c2ccccc2F)n1-c1ccc(F)cc1,3%,-12%,-56*,-3%,?
CCN(CC(=O)Nc1c(F)cccc1F)C(=O)CNC(=O)c1cccc(C)c1,-18%,-2%,4,-9%,-7%
CN1CCN(CCCNC(=O)c2ccc(/C=C3\Sc4ccccc4N(Cc4ccc(F)cc4)C3=O)cc2)CC1,?,0%,-77*,-28%,16µM*
Nc1ncc(-c2ccccc2)n1CC1CCCO1 (stereo not given),?,-3%,-26,-2%,18µM*
Cc1cc(NC(=O)c2cccc(S(=O)(=O)N(C)C)c2)n(-c2ccccn2)n1,15µM*,0%,-9,-10%,23µM*
COc1ccc(-c2[nH]c(-c3ccccc3)nc2SCC(=O)Nc2ccc3c(c2)OCCO3)cc1,13µM*,/,/,/,16µM*
N#Cc1c(C(F)(F)F)cc(=O)[nH]c1SCC(=O)O,1%,-3%,-5,0%,-17%
COC(=O)[C@@]12C[C@@H](CC(=O)NCCCCc3ccccc3)C(=O)N(Cc3ccco3)C1=CCC(C)(C)C2,16µM*,-2%,?,?,?
COc1cccc(-c2cc(C(=O)N3CCN(Cc4ccccc4)CC3)no2)c1,-21%,6%,11,13%,-16%
O=[N+]([O-])c1cnccc1-n1nnc2ccccc21,16µM*,?,-116*,?,18µM*
CN(C)c1ncc2ncc(=O)n(CCC#N)c2n1,-19%,/,/,/,-24%
Cc1nc(C(F)(F)F)c(C(=O)N/N=C(\N)c2cccnc2)s1,3%,2%,22,4%,13%
CC(=O)c1ccc([N+](=O)[O-])cc1,-6%,-7%,8,9%,-2%
CC(=O)c1ccc(OCC(O)CN2CCN(c3ccccn3)CC2)cc1 (stereo not given),-1%,16%,5,11%,-6%
O=C(C1CCC(=O)N(C2CCCC2)C1)N1CCN(c2ccccc2Cl)CC1 (stereo not given),-22%,-1%,16,1%,5%
COc1ccc([C@@H]2CC=C(C(=O)O)[C@H](c3ccc(Cl)cc3)N2S(=O)(=O)c2ccc(Cl)cc2)cc1,?,-3%,0,-17%,-2%
CCN1CCN(c2ccc(S(=O)(=O)N3CCCCC3)cc2NC(=O)c2sccc2C)CC1,?,0%,-26,-3%,23µM*
COc1ccc(/C=N/Nc2nc3ccccc3[nH]2)c(OC)c1OC,?,0%,-2,?,?
CCCSc1nnc(Sc2nnnn2-c2ccccc2)s1,4.6µM*,16µM*,-62*,23µM*,2.9µM*
COc1ccc(N(C=O)C(C(=O)Nc2c(C)cccc2C)c2ccccc2)cc1 (stereo not given),?,-5%,-26,2%,?
O=C(NC1CCCCC1)c1ccc2c(c1)N(Cc1ccc(F)cc1)C(=O)c1ccccc1S2(=O)=O,-27%,/,/,/,-13%
Cc1cccc(NC(=O)COC(=O)CCc2ccc(S(=O)(=O)N3CCOCC3)cc2)c1C,0%,9%,0,5%,4%
SMILES,DT40 TDP1 CPT,HT1080NT lethal,IL-1B inflam inh,HT1080 IDH1KD tx,DT40 TDP1 no CPT
COc1ccc(OC)c(NC(=O)CCN2CCN(c3ccccc3F)CC2)c1,29µM*,2%,-21,7%,13µM*
Cc1ccc(Cl)cc1NC(=O)C[n+]1ccc(Cc2ccc([N+](=O)[O-])cc2)cc1,5.8µM*,?,-82*,-15%,5.2µM*
O=C(CSC1=NS(=O)(=O)c2ccccc2N1)Nc1nccs1,2%,6%,-3,9%,3%
CCOC(=O)c1ccc(NC(=S)N(CCCN2CCCCCC2)Cc2ccco2)cc1,?,?,-66*,?,?
CS(=O)(=O)c1ccc(C(O)C(CO)NC(=O)C(Cl)Cl)cc1 (stereo not given),?,/,/,/,1.6µM*
Cc1ccc(NC(=O)COC(=O)c2ccc3c(c2)OCO3)c(C)c1,18%,0%,-13,2%,-4%
COc1ccccc1OCCNC(=O)C1CC(=O)N(c2cccc(SC)c2)C1 (stereo not given),-20%,-5%,-20,-6%,?
CCN(CC)CCCNC(=O)CCCn1c(=O)[nH]c2ccc(Br)cc2c1=O,-6%,/,/,/,-4%
Cc1cc(OCC(=O)NNC(=O)c2cccs2)ccc1Br,10%,2%,15,4%,8%
O=C(OCc1csc(Nc2ccccc2)n1)c1ccc(Cl)cc1,3%,4%,7,6%,-24%
CCCCCn1c(CCCNC(=O)CC)nc2ccccc21,21µM*,-2%,38,1%,16µM*
CCc1nn(CCCC(=O)N(C)Cc2ccccc2)c(=O)c2cc3occc3n12,16µM*,9%,5,9%,?
CC(=O)NC(Cc1ccc(C)cc1)C(=O)NC1CCN(C(=O)NCc2ccccc2)CC1 (stereo not given),2%,18%,0,2%,2%
COc1cc(C(=O)NNC(=O)CN2C(=O)NC(C)(c3ccc(C)cc3)C2=O)cc(OC)c1OC (stereo not given),9%,0%,7,-5%,0%
CC1(C)CC(=O)C(C(C#Cc2ccccc2)C2=C(O)CC(C)(C)CC2=O)=C(O)C1,6.5µM*,?,-100*,?,9.2µM*
